Screening data deposited in PubChem BioAssay by National Center for Advancing Translational Sciences (NCATS).
This is a sample that favours compounds with a hit; in the whole collection about 7.5% have one here.
SMN2 splice enh: enhancers of SMN2 splice variant expression; HEK293 SMN2-luciferase splicing reporter, luminescence, 30-36 h; Potency, µM (highest dose often 46.1 µM), for inactives: top-dose activity change, positive = activation, actives largely listed as activators; 210,000 tested, 2.8% active; AID 1458; further: % of control where 0% means no effect; nearly all actives have a fitted effect of over 55% in size
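HEK293 cells carry an SMN2 minigene-luciferase reporter in which exon 7 inclusion puts luciferase in frame. Cells were seeded at 2000 cells/well, attached for 10-12 hours, then exposed to compounds for 30-36 hours at 37C before ONE-Glo luminescence.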
ELG1 genotoxic: induces genotoxicity in HEK293T cells with luciferase-tagged ELG1; 330,000 tested, 1.3% active; HEK293T ELG1-luciferase reporter, luminescence, 16 h; Potency, µM (highest dose often 46 µM), for inactives: at the highest dose activity change, positive = activation, actives largely listed as activators; further: % of control where 0% means no effect; nearly all actives have a fitted effect of over 60% in size
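Luminescence read-out: rising ELG1-luciferase signal, reflecting elevated ELG1 protein under genetic stress, flags genotoxic compounds. Cells were treated for 16 hr at 37 °C before ONE-Glo detection.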
KinaseGlo FLuc: counter-screen: inhibitors of Kinase-Glo firefly luciferase; Kinase-Glo luciferase, ATP luminescence, 8 min; Q27757; 200,000 tested, 0.28% active; Potency, µM (highest dose often 38.3 µM), for inactives: at the top dose activity change, negative = inhibition, most hits filed as inhibitors; further: on the % scale 0 is the no-effect control and ±100 the full control effect; nearly all actives have a fitted effect of over 60% in size
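Kinase-Glo luciferase light output from ATP and luciferin was measured with 10 uM ATP, within the enzyme's linear range. Buffer: 50 mM imidazole pH 7.2, 50 mM KCl, 7 mM MgCl2, 0.01% Tween 20, 0.05% BSA; luminescence read after 8 min at ambient temperature.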
Rab9 promoter act: Rab9 promoter activation; Potency, µM (highest dose often 9.22 µM), for inactives: top-dose activation, negative = inhibition, most hits filed as activators; AID 485297; 320,000 tested, 2.8% active; Huh7 Rab9 promoter-luciferase reporter, luminescence, 24 h; further: % of control where 0% means no effect; nearly all actives have a fitted effect of over 60% in size
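Luminescence from Amplite-detected luciferase (10 minutes, ambient) reports Rab9 promoter activation. Before that, stable Rab9-luciferase Huh7 cells (1500/well, reduced-serum OP-MEM I plus 10% FBS) were exposed to compound for 24 hours at 37C.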
FLuc modulator: inhibits or activates purified firefly luciferase, miR-21 counter-screen. P08659. purified FLuc, Km substrates, luminescence inhibition. Potency, µM (series often up to 57.5 µM), without a hit: at the top dose activity change, negative = inhibition, hits mostly inhibitors. 360,000 tested, 6.9% active. AID 588342;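 further: plate controls were vehicle for no effect and reference inhibitor for full effect; nearly all actives have a fitted effect of over 55% in size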
Target sequence (P08659 whole entry, looked up): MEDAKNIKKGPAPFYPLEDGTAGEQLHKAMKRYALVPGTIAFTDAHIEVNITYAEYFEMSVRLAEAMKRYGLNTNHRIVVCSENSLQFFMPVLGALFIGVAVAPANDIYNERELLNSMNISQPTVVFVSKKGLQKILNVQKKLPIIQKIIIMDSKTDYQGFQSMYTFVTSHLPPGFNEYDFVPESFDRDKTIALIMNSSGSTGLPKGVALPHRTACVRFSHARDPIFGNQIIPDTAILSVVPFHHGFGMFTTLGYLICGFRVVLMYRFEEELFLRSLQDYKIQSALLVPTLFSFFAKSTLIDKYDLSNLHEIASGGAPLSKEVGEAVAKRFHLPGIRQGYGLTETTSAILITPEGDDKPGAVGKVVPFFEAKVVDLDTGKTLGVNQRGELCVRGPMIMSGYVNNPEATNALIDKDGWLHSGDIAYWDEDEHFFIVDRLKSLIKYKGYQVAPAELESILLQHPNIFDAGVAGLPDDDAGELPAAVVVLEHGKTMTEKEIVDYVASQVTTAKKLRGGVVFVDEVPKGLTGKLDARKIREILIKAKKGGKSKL
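Purified P. pyralis luciferase (10nM final) with 10uM D-luciferin and 10uM ATP (Km levels) in 50mM Tris acetate pH 7.5, 10mM Mg acetate, 0.01% Tween-20, 0.05% BSA; qHTS 6-point titration, ~60 µM downward; luminescence read.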
NPC1 promoter act: activates the NPC1 promoter. Huh7 NPC1 promoter luciferase reporter, 24 h. Potency, µM (highest dose often 9.22 µM), without a hit: at the highest dose activation, usual class: activators. 320,000 tested, 2.4% active. AID 485313; further: % of control where 0% means no effect; nearly all actives have a fitted effect of over 60% in size
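NPC1 promoter–luciferase Huh7 cells; 24 h compound; luminescence.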
Numbers without * were called inactive; ? = inconclusive; / = no result given; [ ] = remark or other dose. The call rests on the fitted dose curve; in most records, active means well fitted curve in the direction sought with a large enough effect; inconclusive means small, poorly fitted or top-dose-only effect, or another doubt; inactive means no such curve, though single readings can be large; an effect the other way counts as inactive or inconclusive. Potency means the concentration at half of the fitted maximal effect.

SMILES	SMN2 splice enh	ELG1 genotoxic	KinaseGlo FLuc	Rab9 promoter act	FLuc modulator	NPC1 promoter act
Nc1c(C(=O)Nc2ccc(Cl)c(C(F)(F)F)c2)sc2nc(-c3ccncc3)ccc12	-2%	/	/	/	0%	/
O=c1[nH]c2ccccc2[n+]([O-])c1-c1ccccc1	-1%	1%	-3%	-3%	?	-1%
O=C(Cn1c(SCC(=O)N2CCc3ccccc3C2)nc2ccccc21)NC1CCCC1	11µM*	-1%	-2%	5%	5%	3%
Oc1ccccc1-c1nc(/C=C/c2ccccc2Cl)no1	-2%	/	/	/	0.19µM*	/
COc1cccc(N2C(=O)C3CCCN3C2=S)c1 (stereo unspecified)	/	-3%	/	-4%	0%	-2%
COCC(=O)Nc1cccc(C(F)(F)F)c1	3.5µM*	0%	-1%	-1%	0%	-2%
COc1cccc(/C=C/C(=O)NNC(=O)c2ccncc2)c1	/	0%	/	-1%	?	0%
CC(=O)/C=C\c1ccccc1OC(=O)c1cc2ccccc2oc1=O	/	2%	/	-2%	-4%	-6%
CCOC(=O)C1=NN(C(=O)c2ccc(OC)cc2)C(O)(c2ccc(Cl)cc2)C1 (stereo unspecified)	12%	-6%	-2%	-8%	-14%	-1%
Cc1oc(-c2ccc(Cl)cc2)cc1C(=O)O	/	12%	/	?	11µM*	?
COc1cc(OC)c(-c2nc3cnccc3n2C)cc1OC	?	11%	2%	-3%	-2%	-6%
COc1cccc(N2CCN(CC(=O)Nc3ccccc3C(=O)NCc3ccccc3)CC2)c1	/	-1%	/	-8%	-1%	-1%
COCCCn1c(SCC(=O)NCc2ccccc2)nc2c(sc3ccccc32)c1=O	/	/	/	/	-1%	/
O=C(C1CC(c2ccccc2O)=NO1)N1CCCCC1 (stereo unspecified)	0.16µM*	13µM*	-8%	4.5µM*	15µM*	?
O=c1c2c3c(sc2ncn1/N=C/c1cccnc1)CCCC3	8%	10%	-2%	22%	15µM*	-1%
Cc1sc(NC(=O)CSC2=NCCS2)nc1-c1ccccc1	-21%	-5%	2%	0%	-15%	1%
COc1ccc(/C=N/Nc2cc(C)nc(-n3nc(C)cc3C)n2)c(OC)c1	-102%	?	-1%	-12%	17µM*	0%
CCCOc1ccc(NC(=O)C2CC(=O)N/C(=N/N=C(C)/C=C/c3ccc(N(C)C)cc3)S2)cc1 (stereo unspecified)	13µM*	14%	0%	?	2.4µM*	?
COc1ccc(S(=O)(=O)c2c(O)c3ccc(C(=O)Nc4ccccc4F)cc3[nH]c2=O)cc1	/	0%[9.26 µM]	/	4%	-17%	-4%
c1ccc(-c2n[nH]c(-c3ccccc3)c2-c2nc3ccccc3[nH]2)cc1	-17%	-4%	-1%	-6%	-2%	-7%
COc1ccc(Cl)cc1NC(=O)CN1C(=O)C(C)(C)c2cc(S(=O)(=O)N3CCCCC3)ccc21	/	/	/	/	-4%	/
CC(C)c1ccc(/C=C/C(=O)NCc2ccc(S(N)(=O)=O)cc2)cc1	-31%	1%	0%	18%	13µM*	-2%
CCCn1nc(NC(=O)c2ccccn2)c2cc3cc(C)ccc3nc21	?	6%	2%	15%	11µM*	28%
O=C1OC(c2ccc(Cl)cc2)=C/C1=C/c1cccnc1	/	-3%	/	8%	-14%	0%
Cc1oc(CC(C)C)cc1C(=O)Nc1ccc(C(=O)O)cc1	11%	-41%	3%	21%	12µM*	?
SMILES	SMN2 splice enh	ELG1 genotoxic	KinaseGlo FLuc	Rab9 promoter act	FLuc modulator	NPC1 promoter act
O=C(c1cc(COc2c(F)cccc2F)on1)N1CCC(c2ccncc2)CC1	/	-7%	1%	-31%	-3%	-32%
COc1cccc2sc(NN)nc12	5%	0%	1%	2%	?	16%
Cc1ccc(CNc2ccc3c(c2)ncn3C)cc1	18µM*	8.2µM*	-2%	2µM*	12µM*	3.2µM*
CCOC(=O)c1nc(SC)n(C)c1C(=O)OCC	/	2%	/	1%	-3%	-1%
O=C(Cn1cc2c(n1)CCCCC2)Nc1ccccc1Br	/	3%	/	26%	-16%	12%
COc1ccc(-c2noc(CSc3nc4ccccc4[nH]3)n2)cc1	0%	/	/	/	2%	/
COc1cccc(NC(=O)c2ccc3c(O)c(S(=O)(=O)c4ccccc4)c(=O)[nH]c3c2)c1	/	0%[9.26 µM]	/	0%	19µM*	2%
O=C(CSc1ncc(-c2ccc(F)cc2)[nH]1)N1CCCCC1	11µM*	?	-2%	?	?	28%
CC(C)(C)C(=O)COC(=O)c1cccc(NC(=O)c2ccco2)c1	?	11%	1%	5%	?	4%
CCN1CCN(c2ccc(NC(=O)c3ccco3)cc2Cl)CC1	/	?	/	?	17µM*	?
O=C(NC1=NCCS1)c1ccc(Br)s1	11µM*	7.3µM*	-3%	3.5µM*	7.6µM*	3.5µM*
Cc1nc(S/C(=C/c2ccc(OCc3ccc(C(=O)O)cc3)cc2)C(=O)O)n[nH]1	-31%	0%	1%	-4%	27µM*	6%
COc1ccc(NC(=O)c2ccc(NCCN3C(=O)CCC3=O)c([N+](=O)[O-])c2)cc1	2%	-4%	1%	-1%	?	-3%
COc1ccc(-c2cc(C(=O)Nc3cccc(O)c3)no2)cc1	/	?	/	4µM*	0.38µM*	?
COc1ccc(CNC(=O)c2cc3ccccc3oc2=O)cc1	/	0%	/	-1%	?	-5%
Cc1ccc(NC(=O)C(C)[n+]2ccccc2)cc1[N+](=O)[O-] (stereo unspecified)	28µM*	1%	-1%	-4%	3%	-1%
O=C(CN1C(=O)NC(c2ccccc2)(c2ccccc2)C1=O)NCCNCCO	/	0%	/	-1%	1%	-1%
CC1=C(C(=O)Nc2ccc(C)c(C)c2)C2(CCCCCC2)OC1=O	/	/	/	/	2%	/
Cc1nn(C)c(C(=O)Nc2ccc(S(=O)(=O)NC34CC5CC(CC(C5)C3)C4)cc2)c1Br	1µM*	6%	-1%	1.6µM*	-17%	1.4µM*
Oc1ccc(-c2nccc(-c3ccc(F)cc3)n2)cc1	/	?	/	?	13µM*	?
CCOC(=O)C1CCN(C(=O)COC(=O)CNC(=O)c2sc3ccccc3c2Cl)CC1	/	0%	/	-3%	9.5µM*	-2%
